Results taken from PubChem BioAssay AID1159580 (chemical genetic matrix, 2015).
Screen size: about 5,500 compounds; about 2,000 (36%) were called active. Inconclusive results (about 18%) are left out. Cut-off read from the data, not from the text of the source: active = normalized growth mostly below about 0.91 (no sharp cut-off); inconclusive = no clear call, values can overlap the other calls; inactive = mostly above about 0.92. This is one part of the list.

Test: chemical genetic growth profiling, strain panel (AID 1159580);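 note: tested at 20 µM; growth read once vehicle control cultures reached saturation at 30 °C; 1 = growth at the plate median or of vehicle wells; lower values mean less growth of the strain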
Conditions: growth OD

Measured: normalized growth

Oc1ccc(Cl)cc1Cc1cc(Cl)ccc1O
active: S. cerevisiae deletion strains, locus YJR075W, strain HOC1, hits give low values 0.0746 | S. cerevisiae deletion strains, locus YKL009W, strain mrt4, hits give low values 0.092 | S. cerevisiae deletion strains, locus YKL068W, hits give low values 0.101 | S. cerevisiae deletion strains, locus YKL085W, strain MDH1 (second series), hits give low values 0.0549 | S. cerevisiae deletion strains, locus YKL085W, strain MDH1, hits give low values 0.0549 | S. cerevisiae deletion strains, locus YKL160W, strain elf1, hits give low values 0.0693 | S. cerevisiae deletion strains, locus YKL190W, strain CNB1, hits give low values 0.0512 | S. cerevisiae deletion strains, locus YKR001C, strain vps1, hits give low values 0.0604 | S. cerevisiae deletion strains, locus YKR026C, strain gcn3, hits give low values 0.13 | S. cerevisiae deletion strains, locus YKR091W, strain srl3, hits give low values 0.0642 | S. cerevisiae deletion strains, locus YLL001W, strain dnm1, hits give low values 0.113 | S. cerevisiae deletion strains, locus YLL026W, hits give low values 0.0579 | S. cerevisiae deletion strains, locus YLL041C, strain sdh2, hits give low values 0.0645 | S. cerevisiae deletion strains, locus YLR027C, strain aat2, hits give low values 0.0566 | S. cerevisiae deletion strains, locus YLR039C, strain RIC1, hits give low values 0.0807 | S. cerevisiae deletion strains, locus YLR058C, strain SHM2, hits give low values 0.0611 | S. cerevisiae deletion strains, locus YLR102C, strain apc9, hits give low values 0.0602 | S. cerevisiae deletion strains, locus YLR113W, strain HOG1, hits give low values 0.165 | S. cerevisiae deletion strains, locus YLR221C, strain rsa3, hits give low values 0.0636 | S. cerevisiae deletion strains, locus YLR258W, strain gsy2, hits give low values 0.0643 | S. cerevisiae deletion strains, locus YLR262C, strain YPT6 (second series), hits give low values 0.0751 | S. cerevisiae deletion strains, locus YLR262C, strain YPT6, hits give low values 0.101 | S. cerevisiae deletion strains, locus YLR268W, strain sec22, hits give low values 0.0687 | S. cerevisiae deletion strains, locus YLR320W, strain mms22, hits give low values 0.0873 | S. cerevisiae deletion strains, locus YLR330W, strain CHS5, hits give low values 0.0555 | S. cerevisiae deletion strains, locus YLR342W, strain FKS1 (second series), hits give low values 0.0854 | S. cerevisiae deletion strains, locus YLR342W, strain FKS1, hits give low values 0.0648 | S. cerevisiae deletion strains, locus YLR357W, strain rsc2, hits give low values 0.273 | S. cerevisiae deletion strains, locus YLR370C, strain arc18, hits give low values 0.108 | S. cerevisiae deletion strains, locus YLR371W, strain rom2, hits give low values 0.0629 | S. cerevisiae deletion strains, locus YLR384C, strain iki3, hits give low values 0.118 | S. cerevisiae deletion strains, locus YLR418C, strain cdc73, hits give low values 0.098 | S. cerevisiae deletion strains, locus YML016C, strain PPZ1, hits give low values 0.0858 | S. cerevisiae deletion strains, locus YML032C, strain rad52, hits give low values 0.0693 | S. cerevisiae deletion strains, locus YML120C, strain ndi1, hits give low values 0.0588 | S. cerevisiae deletion strains, locus YML124C, strain tub3, hits give low values 0.0644 | S. cerevisiae deletion strains, locus YMR058W, strain fet3, hits give low values 0.131 | S. cerevisiae deletion strains, locus YMR078C, strain ctf18, hits give low values 0.071 | S. cerevisiae deletion strains, locus YMR125W, strain sto1, hits give low values 0.0949 | S. cerevisiae deletion strains, locus YMR129W, hits give low values 0.0627 | S. cerevisiae deletion strains, locus YMR205C, strain PFK2, hits give low values 0.102 | S. cerevisiae deletion strains, locus YMR223W, strain ubp8, hits give low values 0.066 | S. cerevisiae deletion strains, locus YMR231W, strain pep5, hits give low values 0.085 | S. cerevisiae deletion strains, locus YMR263W, strain SAP30, hits give low values 0.0643 | S. cerevisiae deletion strains, locus YMR307W, strain GAS1, hits give low values 0.145 | S. cerevisiae deletion strains, locus YNL067W, strain RPL9B, hits give low values 0.0779 | S. cerevisiae deletion strains, locus YNL071W, strain lat1, hits give low values 0.0636 | S. cerevisiae deletion strains, locus YNL128W, strain TEP1, hits give low values 0.0892 | S. cerevisiae deletion strains, locus YNL153C, strain GIM3, hits give low values 0.0714 | S. cerevisiae deletion strains, locus YNL183C, strain NPR1, hits give low values -0.00267 | S. cerevisiae deletion strains, locus YNL209W, strain ssb2, hits give low values 0.0857 | S. cerevisiae deletion strains, locus YNL233W, strain BNI4, hits give low values 0.056 | S. cerevisiae deletion strains, locus YNL248C, strain rpa49, hits give low values 0.109 | S. cerevisiae deletion strains, locus YNL250W, strain rad50, hits give low values 0.0758 | S. cerevisiae deletion strains, locus YNL271C, strain bni1, hits give low values 0.0676 | S. cerevisiae deletion strains, locus YNL298W, strain CLA4, hits give low values 0.0642 | S. cerevisiae deletion strains, locus YNL307C, strain MCK1, hits give low values 0.0664 | S. cerevisiae deletion strains, locus YNL322C, strain KRE1 (second series), hits give low values 0.0828 | S. cerevisiae deletion strains, locus YNL322C, strain KRE1, hits give low values 0.0618 | S. cerevisiae deletion strains, locus YNR049C, strain mso1, hits give low values 0.109 | S. cerevisiae deletion strains, locus YNR052C, strain pop2, hits give low values 0.0645 | S. cerevisiae deletion strains, locus YOL006C, strain TOP1, hits give low values 0.0992 | S. cerevisiae deletion strains, locus YOL012C, strain htz1 0.176 | S. cerevisiae deletion strains, locus YOL147C, strain pex11, hits give low values 0.0563 | S. cerevisiae deletion strains, locus YOR001W, strain rrp6, hits give low values 0.0685 | S. cerevisiae deletion strains, locus YOR061W, strain CKA2, hits give low values 0.0631 | S. cerevisiae deletion strains, locus YOR069W, strain VPS5, hits give low values 0.0593 | S. cerevisiae deletion strains, locus YOR070C, strain gyp1, hits give low values 0.0618 | S. cerevisiae deletion strains, locus YOR080W, strain dia2, hits give low values 0.0748 | S. cerevisiae deletion strains, locus YOR083W, strain WHI5, hits give low values 0.0694 | S. cerevisiae deletion strains, locus YOR106W, strain vam3, hits give low values 0.0658 | S. cerevisiae deletion strains, locus YOR136W, strain idh2, hits give low values 0.0708 | S. cerevisiae deletion strains, locus YOR144C, strain elg1, hits give low values 0.0576 | S. cerevisiae deletion strains, locus YOR184W, strain ser1, hits give low values 0.0699 | S. cerevisiae deletion strains, locus YOR231W, strain MKK1, hits give low values 0.123 | S. cerevisiae deletion strains, locus YOR265W, strain rbl2, hits give low values 0.0619 | S. cerevisiae deletion strains, locus YOR270C, strain vph1, hits give low values 0.101 | S. cerevisiae deletion strains, locus YOR290C, strain snf2, hits give low values 0.0874 | S. cerevisiae deletion strains, locus YOR316C, strain cot1, hits give low values 0.0588 | S. cerevisiae deletion strains, locus YPL051W, strain arl3, hits give low values 0.0629 | S. cerevisiae deletion strains, locus YPL055C, strain LGE1, hits give low values 0.0724 | S. cerevisiae deletion strains, locus YPL078C, strain atp4, hits give low values 0.0851 | S. cerevisiae deletion strains, locus YPL106C, strain sse1, hits give low values 0.107 | S. cerevisiae deletion strains, locus YPL240C, strain hsp82, hits give low values 0.0585 | S. cerevisiae deletion strains, locus YPL241C, strain CIN2, hits give low values 0.0663 | S. cerevisiae deletion strains, locus YPL256C, strain CLN2, hits give low values 0.114 | S. cerevisiae deletion strains, locus YPR119W, strain clb2, hits give low values 0.0612 | S. cerevisiae deletion strains, locus YPR141C, strain kar3, hits give low values 0.0922 | S. cerevisiae deletion strains, locus YPR163C, strain tif3, hits give low values 0.07 | S. cerevisiae deletion strains, locus YPR167C, strain met16, hits give low values 0.0608 | S. cerevisiae deletion strains, strain wtn01, hits give low values 0.065 | S. cerevisiae strains, strain wild type, hits give low values 0.051
